Compounds without any hit were thinned out: in the full panel of roughly 83,000, 20% have a hit.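 Plates (96-well) were seeded with cells, treated with compound at one concentration, and incubated for 48 hours before percent growth was determined.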 Values without a mark were called inactive. How the source made its calls: active means growth percent below 10; inactive means the rest.
Each compound was assayed on HL-60(TB) leukemia (assay: NCI-60 one-dose screen, 48 h (100 = growth as untreated, 0 = no growth, -100 = all killed)). Conditions: 10 µM unless noted.
For `COc1ccc(-c2nc(N3CCCC3=O)sc2Br)cc1OC`, the growth was 101%.
Compound `COc1cc(CCN=Cc2ccccc2O)c([N+](=O)[O-])cc1OC` has a growth of 101%.
With `COc1cc2nc(-c3ccc(Cl)cc3)cc(OCCCN3CCCC3)c2cc1OC` the growth was 32.4%.
